esBAF inh: blocks esBAF chromatin remodeling in mouse ES cells | Bmi1-luciferase knock-in reporter, 24 h; 100% = twice the neutral-well signal | reporter increase, % at 12.5 µM | hit rate 2% among 350,000; in the data active = activation above about 40%; inconclusive = no clear call, values can overlap the other calls;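 note: 0% = median of the plate's neutral control wells and 100% = double that signal; a rise in the Bmi1 reporter signal indicates esBAF inhibition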
MITF act: MITF TRPM1 promoter activation in melanoma cells; hit rate 0.75% among 300,000; SK-MEL-5 TRPM1-promoter luciferase, 24 h; % of positive control, neutral wells = 0; activation, % at 12.5 µM; AID 588334;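 active = mean activation of at least 80% with every replicate also reaching 80%; inconclusive = mean reaches 80% but some replicate falls short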;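 note: 0% = neutral control wells and 100% = parthenolide positive control wells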
Statin myotox sup: suppressors of simvastatin-induced myotoxicity in C2C12 myotubes. ATP luminescence, 48 h; scaled: DMSO 0, geranylgeraniol control 100. rescue of ATP level, % at 7.49 µM. hit rate 0.78% among 330,000. AID 602340;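 active = mean ATP rescue above about 67%, or every replicate alone reaching that limit, limit read from the data, passing the limit was not always enough; inconclusive = no clear call, values can overlap the other calls; inactive = mean under the limit and some replicate under it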;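 note: myotubes were challenged with 10 µM simvastatin during compound exposure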
Wnt act: activates Wnt/beta-catenin signaling in a reporter cell assay. AID 743398. hit rate 1.2% among 300,000. activation, % at 9.35 µM. activator, plate reader; in the data active = activation above about 30%, passing the limit was not always enough; inconclusive = no clear call, values can overlap the other calls;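 note: 0% = neutral control wells and 100% = positive control wells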
FXN GAA850 act: increases GAA850 frataxin promoter reporter activity; HEK293 lucGAA850 FXN promoter luciferase reporter, 24 h; percent of 10 µM SAHA response; activation, % at 6 µM; hit rate 0.56% among 360,000;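 active = activation above the average of all compounds screened plus 3 SD, cutoff fixed separately per campaign, cut at about 7.5% in these data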;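 note: 0% = DMSO wells and 100% = 10 µM SAHA wells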
GAA30 FXN cntr: GAA30 FXN promoter activation counter-screen; shares compounds with FXN GAA850 act; HEK293 lucGAA30 FXN promoter luciferase, 24 h; DMSO = 0%, 5 µM ipriflavone = 100%; activation, % at 6 µM; hit rate 66% among 1,900;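 active = mean activation above the mean of solvent-only control wells plus 3 SD, cut at about 22% in these data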;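 note: counterscreen of GAA850 promoter hits where activity marks nonselective or luminescence artifacts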
FXN GAA850 conf: GAA850 FXN promoter activation confirmation | shares compounds with FXN GAA850 act | HEK293 lucGAA850 FXN promoter luciferase reporter, 24 h; 100% = activation by SAHA | activation, % at 6 µM | hit rate 86% among 1,900;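 active = mean activation above a set limit taken from the primary screen, cut at about 8% in these data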;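 note: 0% = DMSO wells and 100% = 10 µM SAHA wells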
Numbers without * were called inactive. Most compounds without a hit are left out; they make up all but 3.3% or so of the library.

What do the screens show for `CC1(C)CC(N=c2cc(-c3ccccc3)oc3ccc(Cl)cc23)CC(C)(C)N1`?
MITF act: -51.6; Wnt act: 8.9; FXN GAA850 act: 0.5

Results for COc1cc(/C=N/OCC(=O)NC2CCCCC2)ccc1OCc1ccccc1 ?
MITF act: 12.1; Wnt act: 17.7; FXN GAA850 act: 2.7

How did Cc1ccc(NC(=O)c2oc3ccccc3c2NC(=O)C2CCCO2)cc1C (stereo not given) do in these assays?
MITF act: 104.2*; Wnt act: 47.3*; FXN GAA850 act: 8.0*; GAA30 FXN cntr: 106.1*; FXN GAA850 conf: 37.6*

What do the screens show for `COc1ccc(C(=O)c2sc(NC(C)C)nc2N)cc1OC`?
esBAF inh: -1.4; Wnt act: -0.6; FXN GAA850 act: 5.3

How did CC(O)C(O)C(O)C(O)/C=N/NC(=O)c1ccccc1 (stereo not given) do in these assays?
MITF act: 21.2; Wnt act: 4.1; FXN GAA850 act: 7.7*; GAA30 FXN cntr: 23.4*; FXN GAA850 conf: 7.1

Results for COc1cccc(C(=O)c2sc(NC(C)C)nc2N)c1 ?
esBAF inh: 17.0; MITF act: -3.1; Statin myotox sup: -0.6; Wnt act: -1.4; FXN GAA850 act: 12.1*; GAA30 FXN cntr: 69.4*; FXN GAA850 conf: 88.9*

How did CC(C)Cn1c(=O)[nH]c(=O)c2c(C(F)(F)F)cc(-c3ccccc3)nc21 do in these assays?
esBAF inh: -9.6; MITF act: 15.7; Statin myotox sup: -7.8; Wnt act: 6.9; FXN GAA850 act: 7.7*; GAA30 FXN cntr: -4.1; FXN GAA850 conf: 16.0*

How did NCC[C@H]1CC[C@H](NC(=O)NC2CCCCC2)[C@H](CO)O1 do in these assays?
esBAF inh: 3.9; Statin myotox sup: -3.6

What do the screens show for `O=C(CSCC(=O)Nc1cccc2ccccc12)Nc1cccc2ccccc12`?
esBAF inh: -6.5; MITF act: -14.1; Statin myotox sup: 14.5; Wnt act: -0.4; FXN GAA850 act: 13.6*; GAA30 FXN cntr: 23.5*; FXN GAA850 conf: 4.9

How did COc1ccc(S(=O)(=O)N2CCCCC2)cc1NC(=O)Cc1sc(C)nc1-c1ccc(F)cc1 do in these assays?
esBAF inh: 7.2; MITF act: -5.0; Statin myotox sup: -0.5; Wnt act: -5.2; FXN GAA850 act: 12.9*; GAA30 FXN cntr: 22.3*; FXN GAA850 conf: 10.7*

Results for CCc1cccc2c(C(=O)CCl)c[nH]c12 ?
esBAF inh: -8.6; MITF act: -26.7; Statin myotox sup: 3.8; Wnt act: 4.1; FXN GAA850 act: 8.2*; GAA30 FXN cntr: 31.2*; FXN GAA850 conf: 21.2*

Results for COC(=O)N1[C@H](C)C=C[C@]1(Cc1ccccc1)C(=O)NCCCNc1ncc(C(F)(F)F)cc1Cl ?
esBAF inh: 11.8; MITF act: -2.2; Statin myotox sup: 4.8; Wnt act: -6.2; FXN GAA850 act: 7.8*; GAA30 FXN cntr: 23.4*; FXN GAA850 conf: 11.2*

Results for C[C@@H]1CN([C@H](C)CO)C(=O)c2cc(NC(=O)Nc3cccc4ccccc34)ccc2O[C@@H](C)CCCCO[C@H]1CN(C)C(=O)NC1CCCCC1 ?
esBAF inh: 5.9; Statin myotox sup: -8.3

How did CN1c2ccc(-c3ccccc3)cc2[C@H]2[C@H](CCN2C(=O)c2ccncc2)[C@@H]1CO do in these assays?
esBAF inh: -3.7; Statin myotox sup: -9.8

What do the screens show for `O=C(CNC(=O)c1ccccc1)N=Nc1c(O)[nH]c2ccc(Br)cc12`?
esBAF inh: -3.0; MITF act: -6.3; Statin myotox sup: -7.7; Wnt act: -1.3; FXN GAA850 act: 1.2

What do the screens show for `Cc1noc(C)c1NC(=O)N(C)C[C@@H]1Oc2ccc(NC(=O)Nc3cccc4ccccc34)cc2C(=O)N([C@@H](C)CO)C[C@@H]1C`?
esBAF inh: -1.6; Statin myotox sup: 0.1

How did CCOc1ccc2nc(SCC#N)c(C#N)cc2c1 do in these assays?
esBAF inh: -8.1; MITF act: -5.6; Statin myotox sup: 80.5*; Wnt act: 81.5*; FXN GAA850 act: 8.2*; GAA30 FXN cntr: 107.6*; FXN GAA850 conf: 31.7*

Results for CCN1CCCC1CNC(=O)c1ccc2c(c1)NC(=O)/C(=C\c1ccc(OC)c(OC)c1)S2 (stereo not given) ?
esBAF inh: 1.3; MITF act: -88.3; Statin myotox sup: 25.3; Wnt act: -3.9; FXN GAA850 act: 7.7*; GAA30 FXN cntr: 16.4; FXN GAA850 conf: 7.4

How did C[C@@H]1CN([C@@H](C)CO)C(=O)c2cc(NC(=O)NC3CCCCC3)ccc2O[C@H]1CN(C)CC1CCCCC1 do in these assays?
esBAF inh: -1.3; Statin myotox sup: 7.4

How did CC(=O)c1ccc(C)cc1OC(=O)c1cccc(F)c1 do in these assays?
esBAF inh: -5.9; MITF act: -0.6; Statin myotox sup: 5.8; Wnt act: -1.4; FXN GAA850 act: 2.8

What do the screens show for `O=C(N/N=C/c1ccc(OC2CSC2)cc1)c1ccccc1`?
esBAF inh: 66.7*; MITF act: 67.2; Statin myotox sup: 15.7; FXN GAA850 act: 8.1*; GAA30 FXN cntr: 84.4*; FXN GAA850 conf: 47.2*

What do the screens show for `C[C@H](CO)N1C[C@H](C)[C@H](CN(C)C(=O)Nc2cccc3ccccc23)Oc2ccc(NC(=O)Nc3ccc4c(c3)OCO4)cc2C1=O`?
esBAF inh: 0.1; Statin myotox sup: -38.1

How did COc1ccc(C(=O)/C=C/C(=O)N(CC(=O)NC2CCCCC2)Cc2ccccc2)c(O)c1 do in these assays?
MITF act: -99.3; Wnt act: -2.7; FXN GAA850 act: 7.6*; GAA30 FXN cntr: -87.5; FXN GAA850 conf: -23.3

How did CC[C@@]12C(=O)N(c3ccc(OC)cc3)C(=O)N1[C@H](c1ccc(Cl)cc1)[C@@H]1C(=O)N(C3CCCCC3)C(=O)[C@@H]12 do in these assays?
esBAF inh: -2.7; MITF act: 7.3; Statin myotox sup: 7.9; Wnt act: 0.1; FXN GAA850 act: 10.5*; GAA30 FXN cntr: 30.3*; FXN GAA850 conf: 6.9

What do the screens show for `CON(C)c1nc(OCCNC(=O)OCc2ccc(Cl)cc2C)nc(N(C)C)n1`?
esBAF inh: 4.3; MITF act: 4.6; Statin myotox sup: 9.2; Wnt act: -2.9; FXN GAA850 act: 11.9*; GAA30 FXN cntr: 20.5; FXN GAA850 conf: 6.2

Results for COc1ccc(C(=O)Nc2ccccc2C(=O)N/N=C/c2ccccn2)cc1OC ?
Wnt act: 8.6; FXN GAA850 act: 10.4*; GAA30 FXN cntr: -110.1; FXN GAA850 conf: -31.9

Results for C[C@H](CO)N1C[C@H](C)[C@H](CN(C)S(=O)(=O)c2cccs2)Oc2ccc(NC(=O)Nc3ccc4c(c3)OCO4)cc2CC1=O ?
esBAF inh: 13.8; MITF act: -21.9; Statin myotox sup: -30.4; Wnt act: -6.2; FXN GAA850 act: 10.3*; GAA30 FXN cntr: 21.4; FXN GAA850 conf: 11.3*

Results for COc1ccc(S(=O)(=O)N2C[C@H](O)COC[C@H]3O[C@H](CC(=O)NCc4ccc(Cl)c(Cl)c4)CC[C@@H]32)cc1 ?
esBAF inh: 1.3; Statin myotox sup: 4.0

Screens as filed in PubChem.
